The source of these data is PubChem BioAssay (NCI).

Structures are written as SMILES. About 83,000 compounds went through this panel and 20% of them were active in at least one assay; those are over-represented in the sample as a whole.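 Values shown are percent growth following 48 h exposure of cells in 96-well plates to a single concentration of compound; below 10 was considered active.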 Values without a mark were called inactive. Activity calls are given as the source filed them.

Among the test systems are NCI-H23 lung; NCI-H226 lung; NCI-H322M lung; HOP-62 NSCLC; NCI-H460 lung; HOP-92 NSCLC; NCI-H522 lung; A549/ATCC NSCLC; 786-0 renal; COLO 205 colon.
Test in all cases: NCI-60 one-dose screen, 48 h (100 = growth as untreated, 0 = no growth, -100 = all killed)
Holding throughout (settings): 10 µM unless noted

Regarding `Cc1cccc(C)c1NCc1nc(-c2ccccc2)n[nH]1`, the growth with NCI-H23 lung was 97.9%; with NCI-H226 lung, 112%; in the test with NCI-H322M lung, 95.4%; in the test with HOP-62 NSCLC, 100%; with NCI-H460 lung it was 107%; in the test with HOP-92 NSCLC it was 101%. The growth in the test with NCI-H522 lung is 94.5%; in the test with A549/ATCC NSCLC, 101%; with 786-0 renal, 95.6%; with COLO 205 colon it was 106%.
For `COc1ccc2c(c1)c(-c1nc(-c3cn(C)c4ncccc34)cs1)cn2CCN`, the growth is 81.2% with NCI-H23 lung; 84.2% with NCI-H226 lung; 77.2% in the test on NCI-H322M lung; 77.1% in the test with HOP-62 NSCLC; 31.7% in the test with NCI-H460 lung; 57.8% in the test with HOP-92 NSCLC. Moreover, the growth with NCI-H522 lung is 93%; in the test with A549/ATCC NSCLC it was 45.7%; with 786-0 renal it was 94.4%; in the test with COLO 205 colon, 77%.
On to `CC(C)=CCC[C@](C)(O)[C@H]1CC[C@]2(C)[C@@H]1CC[C@@H]1[C@@]3(C)C/C(=C/c4cccc([N+](=O)[O-])c4)C(=O)C(C)(C)[C@@H]3CC[C@]12C`, for which the growth in the test on NCI-H23 lung was 74.9%; in the test on NCI-H226 lung it was 84.5%; with NCI-H322M lung, 103%; with HOP-62 NSCLC, 97.4%; in the test with NCI-H460 lung, 87.2%; in the test on HOP-92 NSCLC, 76.6%. Besides, the growth in the test with NCI-H522 lung was 90.5%; in the test with A549/ATCC NSCLC it was 71%; with 786-0 renal, 88%; in the test on COLO 205 colon, 94%.
For `COc1cccc(-c2nn(-c3ccccc3)cc2-c2ccnc(NCCNS(=O)(=O)c3ccc(C(F)(F)F)cc3)c2)c1`, the growth with NCI-H23 lung is 17.1%; with NCI-H226 lung, 34.8%; in the test with NCI-H322M lung it was 45.1%; with HOP-62 NSCLC it was 35.6%; with NCI-H460 lung, 11.4%; in the test with HOP-92 NSCLC, -10.9% (active). For the same molecule, the growth in the test on NCI-H522 lung was 1.9% (active); in the test with A549/ATCC NSCLC it was 14.2%; with 786-0 renal it was 3.75% (active); in the test on COLO 205 colon it was -73.5% (active).
Take `C=C(C)[C@@H]1CC[C@]2(C)[C@H](CC=C3[C@@H]4CC(C)(C)CC[C@]4(C=O)CC[C@]32C)[C@@]1(C)CCCN`: the growth in the test with NCI-H23 lung is 86.4%; with NCI-H226 lung it was 85.5%; in the test with NCI-H322M lung it was 86.5%; in the test on HOP-62 NSCLC it was 88.9%; in the test on NCI-H460 lung it was 86.3%; in the test on HOP-92 NSCLC, 62%. Also, the growth in the test with NCI-H522 lung is 91.8%; in the test on A549/ATCC NSCLC, 77.6%; in the test with 786-0 renal, 90.4%; in the test on COLO 205 colon it was -62.3% (active).
Take `CCOC(=O)N1CCN(CCCCOc2ccc(C(C)(C)CC)cc2)CC1`: the growth with NCI-H23 lung is 89.4%; with NCI-H226 lung it was 88.5%; in the test on NCI-H322M lung, 113%; in the test with HOP-62 NSCLC, 100%; in the test with NCI-H460 lung, 105%; in the test on HOP-92 NSCLC, 86.3%. In addition, the growth was 77.8% with NCI-H522 lung, 95.7% in the test with A549/ATCC NSCLC, 99.7% in the test with 786-0 renal and 105% with COLO 205 colon.
In the case of `Cc1cc(N2CCCCC2)nc(N(CCNc2ccnc3cc(Cl)ccc23)Cc2ccco2)n1`, the growth in the test with NCI-H23 lung is 9.31% (active); in the test with NCI-H226 lung, 80.1%; with NCI-H322M lung, 68.9%; in the test on HOP-62 NSCLC, 24.3%; in the test on NCI-H460 lung, 8.11% (active); in the test on HOP-92 NSCLC it was 52%. The growth in the test with NCI-H522 lung is 19.1%; with A549/ATCC NSCLC, 36.6%; with 786-0 renal, 23.4%; in the test with COLO 205 colon, -13.7% (active).
`OCC(CO)(CCl)CCl`: the growth in the test with NCI-H23 lung was 93.2%; with NCI-H226 lung it was 101%; in the test on NCI-H322M lung it was 112%; with HOP-62 NSCLC it was 99%; in the test on NCI-H460 lung it was 106%; in the test with HOP-92 NSCLC it was 86.4%. The growth was 91.1% with NCI-H522 lung, 76.7% in the test on A549/ATCC NSCLC, 100% in the test with 786-0 renal and 105% in the test with COLO 205 colon.
For `Cn1cc(-c2csc(-c3cn(CCN)c4ccc(F)cc34)n2)c2cccnc21`, the growth with NCI-H23 lung was 72.4%; with NCI-H226 lung it was 80.2%; in the test with NCI-H322M lung, 73%; in the test on HOP-62 NSCLC, 64.7%; in the test with NCI-H460 lung it was 23.4%; in the test with HOP-92 NSCLC, 48.5%. For the same molecule, the growth in the test with NCI-H522 lung is 81.2%; with A549/ATCC NSCLC, 42%; in the test with 786-0 renal, 79.4%; in the test on COLO 205 colon, 67.1%.
As for `N#Cc1c(-c2ccco2)nc2c(c(-c3ccccc3)nn2-c2ccccc2)c1-c1ccc(O)cc1`, the growth with NCI-H23 lung is 99.7%; in the test with NCI-H226 lung, 73.3%; in the test with NCI-H322M lung, 81.9%; in the test with HOP-62 NSCLC, -50% (active); in the test with NCI-H460 lung it was 49.8%; in the test on HOP-92 NSCLC it was 76.1%. In addition, the growth in the test on NCI-H522 lung was 19.3%; in the test with A549/ATCC NSCLC, 46.9%; in the test on 786-0 renal, 59.1%; in the test on COLO 205 colon, 3.62% (active).
Regarding `Cc1ccc2oc(=O)cc(-c3sc(N4CCCCC4)nc3-c3ccccc3)c2c1`, the growth is 90.9% in the test on NCI-H23 lung; 90.4% in the test with NCI-H226 lung; 81.8% in the test on NCI-H322M lung; 89.7% with HOP-62 NSCLC; 91.1% in the test with NCI-H460 lung; 92.1% in the test with HOP-92 NSCLC. In addition, the growth with NCI-H522 lung was 89%; in the test on A549/ATCC NSCLC, 99.6%; in the test on 786-0 renal it was 99.8%; with COLO 205 colon, 97.3%.
On to `Cc1cc(C)c(NC(=O)c2sc3nc4c(cc3c2N)CCCC4)c(C)c1`, for which the growth is 59.8% in the test with NCI-H23 lung; 78.6% in the test on NCI-H226 lung; 88.7% with NCI-H322M lung; 24.1% in the test on HOP-62 NSCLC; 28.8% with NCI-H460 lung; 52.3% with HOP-92 NSCLC. Further, the growth is 4.49% (active) with NCI-H522 lung, 50.1% with A549/ATCC NSCLC, 47.3% in the test with 786-0 renal and 42.6% in the test on COLO 205 colon.
On to `Cn1cc(-c2csc(-c3cn(CCNC(=O)OC(C)(C)C)c4ccccc34)n2)c2cccnc21`, for which the growth with NCI-H23 lung is 65.7%; with NCI-H226 lung it was 55.9%; in the test on NCI-H322M lung, 90.1%; in the test with HOP-62 NSCLC, 72.5%; in the test on NCI-H460 lung it was 92.6%; with HOP-92 NSCLC, 56.6%. In addition, the growth is 52.6% in the test on NCI-H522 lung, 78.8% with A549/ATCC NSCLC, 93.6% in the test with 786-0 renal and 73.3% with COLO 205 colon.
